Compound activity deposited in PubChem BioAssay by National Center for Advancing Translational Sciences (NCATS).
NPC1 promoter act – qHTS Assay for NPC1 Promoter Activators | Huh7 NPC1 promoter luciferase reporter, 24 h | Potency, µM (highest dose often 9.22 µM), for the others: at the top dose activation, actives largely listed as activators | 2.4% of 320,000 active | AID 485313, 2010; note: % of control where 0% means no effect; nearly all actives have a fitted effect of over 60% in size
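Luminescence from an NPC1 promoter-driven luciferase reporter in stably transfected Huh7 cells was measured after 24 h compound treatment at 37 °C, followed by 10 min ambient incubation with luciferase detection reagent.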
Rab9 promoter act – qHTS Assay for Rab9 Promoter Activators; Huh7 Rab9 promoter-luciferase reporter, luminescence, 24 h; 2.8% of 320,000 active; Potency, µM (top dose mostly 9.22 µM), without a hit: at the highest dose activation, negative = inhibition, usual class: activators; note: % of control where 0% means no effect; nearly all actives have a fitted effect of over 60% in size
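Measured in stably transfected Huh7 cells bearing a Rab9 promoter–luciferase construct: 24 h compound treatment at 37 °C, followed by luminescence detection.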
SMN2 splice enh – qHTS Assay for Enhancers of SMN2 Splice Variant Expression; HEK293 SMN2-luciferase splicing reporter, luminescence, 30-36 h; Potency, µM (highest dose often 46.1 µM), without a hit: at the highest dose activity change, positive = activation, usual class: activators; 2.8% of 210,000 active; AID 1458, 2008; note: % of control where 0% means no effect; nearly all actives have a fitted effect of over 55% in size
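qHTS luciferase splicing reporter: luminescence rises when SMN2 exon 7 is included in transfected HEK293 cells. Compound exposure lasted 30-36 h at 37C, with 4.5 mM final sodium butyrate as control, followed by a ONE-Glo read.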
KinaseGlo FLuc – Counterscreen for Luciferase (Kinase-Glo TM) Inhibition. Luciferin 4-monooxygenase (Photuris pensylvanica), Q27757. 0.28% of 200,000 active. Kinase-Glo luciferase, ATP luminescence, 8 min. Potency, µM (titrated, usually from 38.3 µM), for the others: top-dose activity change, negative = inhibition, most hits filed as inhibitors; note: % is set by controls: 0 for no effect and ±100 for the full control effect; nearly all actives have a fitted effect of over 60% in size
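Recombinant Kinase-Glo luciferase, 10 uM ATP (linear range), luciferin; imidazole pH 7.2 / KCl / MgCl2 / Tween / BSA buffer; 8 min RT; luminescence.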
FLuc counter – qHTS profiling assay for firefly luciferase inhibitor/activator using purifed enzyme and Km concentrations of substrates (counterscreen for miR-21 project) | Luciferin 4-monooxygenase (Photinus pyralis), P08659 | purified FLuc, Km substrates, luminescence inhibition | Potency, µM (top dose mostly 57.5 µM), for inactives: at the top dose activity change, negative = inhibition, most hits filed as inhibitors | 6.9% of 360,000 active | AID 588342, 2011;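 note: plate controls were vehicle for no effect and reference inhibitor for full effect; nearly all actives have a fitted effect of over 55% in size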
Target sequence (P08659 whole entry, looked up): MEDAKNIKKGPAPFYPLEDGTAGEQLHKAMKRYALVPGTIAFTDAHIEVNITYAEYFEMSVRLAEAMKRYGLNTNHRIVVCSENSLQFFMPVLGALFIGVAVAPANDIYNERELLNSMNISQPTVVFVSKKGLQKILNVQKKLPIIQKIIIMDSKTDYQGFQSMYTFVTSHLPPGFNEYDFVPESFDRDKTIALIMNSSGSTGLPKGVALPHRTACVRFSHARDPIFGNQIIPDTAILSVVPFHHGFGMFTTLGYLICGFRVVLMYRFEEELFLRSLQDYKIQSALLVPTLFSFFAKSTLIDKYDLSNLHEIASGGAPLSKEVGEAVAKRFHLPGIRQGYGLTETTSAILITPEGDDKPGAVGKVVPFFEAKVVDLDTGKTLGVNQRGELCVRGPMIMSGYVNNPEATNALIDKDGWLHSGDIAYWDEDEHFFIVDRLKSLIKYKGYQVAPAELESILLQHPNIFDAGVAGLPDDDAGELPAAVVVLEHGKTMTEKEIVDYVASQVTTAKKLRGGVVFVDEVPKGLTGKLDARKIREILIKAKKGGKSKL
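Purified P. pyralis luciferase, 10 nM final, with Km-level 10 uM D-luciferin and 10 uM ATP in 50 mM Tris acetate pH 7.5, 10 mM Mg acetate, 0.01% Tween-20, 0.05% BSA; 6-point qHTS titration about 60 µM downward; luminescence read.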
Numbers without * were called inactive; u = inconclusive; x = no result shown; ! = not confirmed by another sample; [ ] = dose if it differs, or a comment. In the library only some 7.3% were active in any assay of this set; here they are far more common. Calls come from the whole dose curve; as a rule, active = well fitted curve in the direction sought with a large enough effect; inconclusive = small, poorly fitted or top-dose-only effect, or another doubt; inactive = no such curve, though single readings can be large; an effect the other way counts as inactive or inconclusive. Potency is the fitted concentration of half-maximal effect.

SMILES	NPC1 promoter act	Rab9 promoter act	SMN2 splice enh	KinaseGlo FLuc	FLuc counter
COc1ccc(CCC(=O)Nc2ccc3c(c2)OCCO3)cc1	2%	3%	x	x	u
CN(C)S(=O)(=O)c1cccc(C(=O)Nc2ccccc2Cl)c1	5%	-7%	-14%	-2%	-14%
CC(=O)c1ccc(NC(=O)c2ncn(-c3ccccc3)n2)cc1	x	x	17%	x	-17%
Cc1cc(/C=N/NC(=O)c2ccccc2F)c(C)n1-c1ccccc1	2.5µM*	0.63µM*	13µM*	-5%	2.1µM*
c1ccc(COc2ccc(OCCCn3cncn3)cc2)cc1	1.6µM*	2.5µM*	10µM*	0%	4.3µM*
CCOc1ccccc1NC(=O)CN1C(=O)COc2ccc(S(=O)(=O)Nc3ccccc3)cc21	x	x	x	x	-1%
CCOc1cccc2cc(C(=O)N3CCOCC3)c(=O)oc12	-4%	-2%	x	x	5%
O=C(Nc1ncccc1O)c1ccc(OCC2CCCO2)cc1 (stereo not given)	0.79µM*	0.79µM*	x	x	7.6µM*
CC1(C)Cc2c(sc3nc(N/N=C/c4ccccc4)[nH]c(=O)c23)CO1	3%	22%	-40%	0%	u
COc1ccc(Br)cc1C1C(C(=O)Nc2ccc(C)cc2C)=C(C)Nc2ncnn21 (stereo not given)	x	x	-5%	x	-3%
O=c1oc2ccccc2cc1-c1nnc(NCc2ccco2)s1	1.1µM*	0.71µM*	11µM*	-7%	2.7µM*
COC(=O)c1ccccc1NC(=S)NC(=O)c1ccc2c(c1)OCO2	-2%	-3%	x	x	-19%
CCC(C)(C)C1CCc2[nH]nc(C(=O)N/N=C(\C)c3ccco3)c2C1 (stereo not given)	3.2µM*	1.1µM*	x	x	2.4µM*
COc1ccc(NC(=O)NCCN2C(=O)C3C4C=CC(C4)C3C2=O)cc1 (stereo not given)	u	u	11µM*	4%	u
CC1=NCC[N@@+]1(CCc1ccccc1)Cc1ccccc1	x	x	-18%[9.22 µM]	-2%[7.66 µM]	x
N#Cc1ccccc1CSc1nnc(-c2ccccc2)o1	x	x	11µM*	x	3.8µM*
COc1ccc(OCc2cc(C(=O)N3CCCCCCC3)no2)c(Cl)c1	24%	23%	x	x	u
NS(=O)(=O)c1ccc(NC(=O)Nc2cccc3ccccc23)cc1	0%	-8%	-7%[9.22 µM]	-4%[7.66 µM]	-10%
c1ccc(-c2nc(-c3nccc4ccccc34)oc2-c2ccccc2)cc1	u	3.2µM*	x	x	6µM*
O=c1[nH]c2ccccc2nc1C(F)(F)F	-2%	3%	x	x	1%
CN(C)/N=C1\CCS(=O)(=O)c2sccc21	-3%	-4%	-2%	0%	4%
COc1cc(/C=C(\C#N)c2nc3ccc(C)cc3[nH]2)cc([N+](=O)[O-])c1O	15%	u	u	0%	3.8µM*
c1csc(-c2nc3ccccc3s2)c1	2.5µM*	3.5µM*	x	x	2.7µM*
CC(C)(C)c1ccc(C(=O)CCC(=O)OCC(=O)NCCc2ccc(S(N)(=O)=O)cc2)cc1	-2%	-4%	x	x	12µM*
COc1ccc(S(=O)(=O)Nc2cccc(-c3ccc(N4CCCC4)nn3)c2)cc1OC	x	x	x	x	17µM*
SMILES	NPC1 promoter act	Rab9 promoter act	SMN2 splice enh	KinaseGlo FLuc	FLuc counter
COC(=O)C(Cc1c[nH]c2ccccc12)NC(=O)COc1cccc(C)c1 (stereo not given)	x	x	-6%	x	0%
S=C(c1ccc(-c2ccccc2Cl)o1)N1CCOCC1	u	u	32µM*	-5%	11µM*
CCOC(=O)C1CCCN(C(=O)c2cc3c(=O)n(C)c4ccccc4c3s2)C1 (stereo not given)	x	x	-6%	x	-13%
CCOC(=O)COc1ccccc1/C=N\NC(=O)c1cc2c(ccc3ccccc32)o1	-4%	0%	x	x	24µM*
Cc1cccc(-n2c(N)cc(=O)nc2SCC(=O)Nc2ccc(F)cc2)c1C	x	x	1%	x	1%
CCc1ccc(OCC(=O)NCC(c2ccc(Cl)cc2)N2CCOCC2)cc1 (stereo not given)	x	x	x	x	-9%
CC(C)C(=O)N1CCN(c2nc3ccc(Cl)cc3s2)CC1	2.5µM*	u	x	x	u
COc1ccc(S(=O)(=O)NCCc2nnc3ccc(SCC(=O)Nc4cc(C)cc(C)c4)nn23)cc1	x	x	x	x	-8%
COc1cc(NC(=O)c2cc(S(=O)(=O)N3CCC(C)CC3)cn2C)cc(OC)c1OC	x	x	x	x	-1%
CCN(CC(=O)Nc1ccc(NC(C)=O)cc1)C(=O)c1cn(-c2ccccc2)nc1-c1cccs1	0%	-3%	x	x	21µM*
O=C(NCCc1ccc(Cl)cc1)c1ccc2c(c1)N(Cc1ccccc1)C(=O)CS2	x	x	x	x	-3%
N/C(=N\OC(=O)Cc1cccs1)c1ccccc1	u	27%	-4%	-3%	15µM*
CC(=O)Oc1ccc2nc(-c3ccco3)oc(=O)c2c1	-3%	0%	x	x	12µM*
COc1ccccc1NC(=O)c1ccc(Br)o1	1%	-5%	27%	-3%	-14%
CCc1ccc(NC(=O)CCCc2nnc3n(C(C)CC)c(=O)c4sccc4n23)cc1 (stereo not given)	x	x	x	x	-2%
Cc1ccc(NC(=O)N2CCc3ccccc3C2)cc1	2.8µM*	3.5µM*	11µM*	-2%	12µM*
COc1ccc(NC(=S)NC(=O)C2CCC2)cc1	u	4.5µM*	x	x	17µM*
O=c1oc(CCO)cc2ccc(-c3ccc4[nH]ccc4c3)cc12	u	0%	x	x	2.7µM*
Cc1ccccc1/C(N)=N/OC(=O)c1ccc(F)cc1	u	u	-3%	u	1.3µM*
Cc1cccc(NC(=O)c2ccc3c(Cl)c4c(nc3c2)CCCC4)n1	1.1µM*	0.56µM*	3.2µM*	-21%	0.67µM*
c1ccc(CSc2nnc(NC3=NCCCCC3)s2)cc1	u	4µM*	15%	-2%	17µM*
CCc1ccccc1NS(=O)(=O)c1ccc(NC(=O)N2CCCC2)cc1	x	x	x	x	5%
COC(=O)c1cn(-c2ccccc2)nc1-c1ccc(OC)c(OC)c1	5%	0%	x	x	21µM*
N=C1C(c2nc(-c3ccc(F)cc3)cs2)=C(O)CN1Cc1ccc(Cl)cc1	-3%	-3%	-10%	-2%	2%
O=C(Nc1ccccc1)c1csc(-c2ccccc2)n1	12%	16%	2%	0%	21µM*
COc1ccc2nc(N3CCCCC3)c(/C=C3\SC(=S)NC3=O)cc2c1	-3%	-1%	x	x	17µM*
CCOc1ccc(C(=O)NCC(=O)Nc2cc(C)ccn2)cc1OCC	1%	1%	x	x	u
O=C(O)CCC(=O)Nc1ccccc1C(=O)NCCc1ccccc1	u	u	u	-2%	19µM*
Cc1ccc2nc(-c3cc(NC(=O)/C=C/c4ccccc4)ccc3Cl)oc2c1	x	x	8%	x	u
Cc1cc(O)cc2c1C(=O)/C(=C/c1ccco1)O2	u	-2%[1.84 µM]	x	x	12µM*
